Records with an inconclusive call do not appear. Calls of active or inactive are those of the source. Unless noted, calls follow the shape of the dose curve; as a rule, active = well fitted curve in the direction sought with a large enough effect in the repeat runs; inconclusive = weak or mixed curves; inactive = no such curve, though single readings can be large; an effect the other way counts as inactive or inconclusive.
Legend:
[1] = target: Aryl hydrocarbon receptor (Homo sapiens) (UniProt P35869); experiment: qHTS assay to identify small molecule that activate the aryl hydrocarbon receptor (AhR) signaling pathway (AID 743085);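 also: HG2L7.5c1 human HepG2 liver cells with stably integrated DRE-driven firefly reporter; series mostly up to about 70 µM; nearly all actives have a fitted effect of over 15% in size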
Aryl hydrocarbon receptor (Homo sapiens), sequence (P35869 whole entry, looked up): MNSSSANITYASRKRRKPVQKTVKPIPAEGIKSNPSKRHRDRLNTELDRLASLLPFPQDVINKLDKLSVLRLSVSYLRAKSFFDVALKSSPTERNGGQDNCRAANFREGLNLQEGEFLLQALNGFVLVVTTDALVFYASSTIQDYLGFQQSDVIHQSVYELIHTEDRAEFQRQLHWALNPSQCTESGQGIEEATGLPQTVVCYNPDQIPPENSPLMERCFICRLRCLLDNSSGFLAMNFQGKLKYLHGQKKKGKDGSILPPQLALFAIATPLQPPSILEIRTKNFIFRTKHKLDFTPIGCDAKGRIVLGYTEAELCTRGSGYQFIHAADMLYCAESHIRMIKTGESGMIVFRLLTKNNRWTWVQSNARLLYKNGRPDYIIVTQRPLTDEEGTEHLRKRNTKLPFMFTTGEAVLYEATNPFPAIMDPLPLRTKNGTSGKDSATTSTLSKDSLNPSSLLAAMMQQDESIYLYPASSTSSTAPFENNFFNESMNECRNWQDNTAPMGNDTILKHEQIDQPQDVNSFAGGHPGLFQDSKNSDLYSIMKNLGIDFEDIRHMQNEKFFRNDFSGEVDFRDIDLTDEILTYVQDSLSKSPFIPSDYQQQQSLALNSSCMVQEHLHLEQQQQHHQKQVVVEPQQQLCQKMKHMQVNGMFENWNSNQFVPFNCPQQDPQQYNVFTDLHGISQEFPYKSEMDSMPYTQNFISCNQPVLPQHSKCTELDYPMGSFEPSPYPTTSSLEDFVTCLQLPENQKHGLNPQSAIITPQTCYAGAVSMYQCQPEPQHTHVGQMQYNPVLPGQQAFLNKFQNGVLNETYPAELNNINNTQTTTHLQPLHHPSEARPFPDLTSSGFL
In short: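 Steps: seed HepG2-AhR-luc cells; allow 5 h at 37C; pin-transfer test compound or vehicle; incubate 24 h at 37C; add viability dye (30 min, 37C) and read fluorescence; add luciferase substrate (30 min, RT) and read luminescence.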

[2] = qHTS assay to identify small molecule that activate the aryl hydrocarbon receptor (AhR) signaling pathway - cell viability counter screen (AID 743086);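 also: HepG2 liver cells carrying the AhR DRE luciferase reporter; series mostly up to about 70 µM; nearly all actives have a fitted effect of over 45% in size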
In short: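 HepG2-AhR-luc (HG2L7.5c1) cells, 4000/well, treated 24 h at 37 C with compound; viability measured as CellTiter-Fluor fluorescence after 30 min in the same wells as the luciferase read.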

[3] = target: Peroxisome proliferator-activated receptor gamma (Homo sapiens) (UniProt P37231); experiment: qHTS assay to identify small molecule agonists of the peroxisome proliferator-activated receptor gamma (PPARg) signaling pathway (AID 743094; active = well fitted activation curve with a large enough effect in the signal ratio in the repeat runs, not every such curve was filed as active; the % refers to the signal ratio)
Peroxisome proliferator-activated receptor gamma (Homo sapiens), sequence (P37231 whole entry, looked up): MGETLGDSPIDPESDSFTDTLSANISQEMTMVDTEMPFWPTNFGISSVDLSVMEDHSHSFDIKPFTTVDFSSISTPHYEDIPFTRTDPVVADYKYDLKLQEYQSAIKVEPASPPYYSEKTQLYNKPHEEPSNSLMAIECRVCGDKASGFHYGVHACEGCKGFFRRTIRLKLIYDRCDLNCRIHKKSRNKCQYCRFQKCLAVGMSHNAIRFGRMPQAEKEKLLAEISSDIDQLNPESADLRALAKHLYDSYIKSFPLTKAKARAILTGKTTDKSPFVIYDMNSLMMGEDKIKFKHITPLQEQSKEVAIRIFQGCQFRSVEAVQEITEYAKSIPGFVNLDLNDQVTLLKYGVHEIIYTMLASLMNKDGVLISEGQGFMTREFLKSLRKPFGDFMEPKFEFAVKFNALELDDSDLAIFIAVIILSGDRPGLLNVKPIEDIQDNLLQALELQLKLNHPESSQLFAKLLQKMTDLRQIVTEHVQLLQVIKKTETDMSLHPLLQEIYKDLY
In short: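 Following 5 h plating at 37C, PPARg-bla HEK293H cells receive compound or DMSO for 17 h; fluorescence intensity is recorded after LiveBLAzer B/G loading for 1 h at room temperature.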

[4] = target: Peroxisome proliferator-activated receptor gamma (Homo sapiens) (UniProt P37231); experiment: qHTS assay to identify small molecule antagonists of the peroxisome proliferator-activated receptor gamma (PPARg) signaling pathway (AID 743191; calls by dose curve; also: series mostly up to about 63 µM; nearly all actives have a fitted effect of over 30% in size)
In short: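 GeneBLAzer PPARg UAS-bla HEK293H cells, 5 h post-plating, exposed to compounds 17 h at 37C. LiveBLAzer B/G FRET substrate added for 1 h at room temperature; beta-lactamase reporter read by fluorescence intensity.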

[5] = qHTS assay to identify small molecule antagonists of the peroxisome proliferator-activated receptor gamma (PPARg) signaling pathway - cell viability counter screen (AID 743194); conditions: Potency: co-treated with 50 nM rosiglitazone; also: nearly all actives have a fitted effect of over 55% in size
In short: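 Cytotoxicity counter screen in PPARg-bla HEK293H cells, same wells as reporter assay. Compounds plus 50 nM rosiglitazone (final) for 17 h at 37 C, then viability read by CellTiter-Glo luminescence.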

[6] = qHTS assay for small molecule agonists of the antioxidant response element (ARE) signaling pathway - cell viability counter screen (AID 743203; calls by dose curve; also: nearly all actives have a fitted effect of over 55% in size)
In short: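 Compounds in DMSO were pinned onto ARE-bla HepG2 cells plated 5 hrs earlier at 2,000 cells/well. Sixteen hours later at 37C/5% CO2, CellTiter-Glo was added and luminescence measured after 30 min at room temperature.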

[7] = qHTS assay for small molecule activators of the heat shock response signaling pathway - cell viability counter screen (AID 743209); also: nearly all actives have a fitted effect of over 50% in size
In short: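 Counter screen for cytotoxicity in HeLa HSE-bla reporter cells. Treatment was 5 h at 37 C; viability was detected by luminescent ATP assay (CellTiter-Glo) in the same wells as the beta-lactamase read.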

[8] = qHTS assay for small molecule activators of the heat shock response signaling pathway (AID 743210; active = well fitted activation curve with a large enough effect in the signal ratio in the repeat runs, with a control signal flat, not every such curve was filed as active; the % refers to the signal ratio;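 also: HeLa cells with beta-lactamase reporter driven by heat shock elements; series mostly up to about 63 µM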)
In short: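 Quantitative high-throughput format using an engineered HeLa line in which heat shock response elements drive beta-lactamase; after 5 h with compound, cells received a B/G FRET substrate and fluorescence was read.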

[9] = qHTS assay to identify small molecule agonists of the peroxisome proliferator-activated receptor delta (PPARd) signaling pathway - cell viability counter screen (AID 743211); also: nearly all actives have a fitted effect of over 55% in size
In short: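 Viability of GeneBLAzer PPARd UAS-bla HEK293H cells was assessed after 17 h compound incubation at 37C, using CellTiter-Glo reagent added after the reporter read and luminescence recorded 30 min later.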

[10] = qHTS assay to identify small molecule antagonists of the peroxisome proliferator-activated receptor delta (PPARd) signaling pathway - cell viability counter screen (AID 743213); also: nearly all actives have a fitted effect of over 50% in size
In short: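 In this counter screen, HEK293H cells carrying a UAS-beta-lactamase reporter are co-treated with test compounds and 300 nM L165041 (final) for 17 h at 37 C; cell viability is quantified by CellTiter-Glo luminescence.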

[11] = target: Bile acid receptor (Homo sapiens) (UniProt Q96RI1); experiment: qHTS assay to identify small molecule antagonists of the farnesoid-X-receptor (FXR) signaling pathway (AID 743217; active = well fitted inhibition curve with a large enough effect in the signal ratio in the repeat runs, not every such curve was filed as active; the % refers to the signal ratio)
Bile acid receptor (Homo sapiens), sequence (Q96RI1 whole entry, looked up): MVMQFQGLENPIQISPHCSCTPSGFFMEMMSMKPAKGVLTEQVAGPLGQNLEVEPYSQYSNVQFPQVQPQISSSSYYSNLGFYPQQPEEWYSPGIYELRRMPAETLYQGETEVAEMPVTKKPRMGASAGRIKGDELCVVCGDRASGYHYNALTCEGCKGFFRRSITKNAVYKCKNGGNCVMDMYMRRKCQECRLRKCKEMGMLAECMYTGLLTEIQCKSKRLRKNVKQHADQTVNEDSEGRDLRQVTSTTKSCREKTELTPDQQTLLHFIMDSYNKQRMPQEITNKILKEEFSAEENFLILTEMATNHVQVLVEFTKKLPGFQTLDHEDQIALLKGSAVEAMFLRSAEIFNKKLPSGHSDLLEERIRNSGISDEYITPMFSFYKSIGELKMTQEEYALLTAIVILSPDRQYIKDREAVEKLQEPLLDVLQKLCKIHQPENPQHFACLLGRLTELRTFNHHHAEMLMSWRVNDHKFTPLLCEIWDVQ
In short: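 In this cell-based antagonist screen, inhibition of CDCA-driven (50 uM final) UAS-beta-lactamase expression in HEK 293T cells was measured by FRET fluorescence following 16 h compound exposure at 37 °C.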

[12] = qHTS assay to identify small molecule agonists of the farnesoid-X-receptor (FXR) signaling pathway - cell viability counter screen (AID 743218); also: nearly all actives have a fitted effect of over 45% in size
In short: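 After 16 h at 37 C with test compounds, FXR-bla HEK 293T cells were given LiveBLAzer B/G substrate for 2 h at RT and then CellTiter-Glo; luminescence was taken after 30 min.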

[13] = target: Bile acid receptor (Homo sapiens) (UniProt Q96RI1); experiment: qHTS assay to identify small molecule agonists of the farnesoid-X-receptor (FXR) signaling pathway (AID 743220; active = well fitted activation curve with a large enough effect in the signal ratio in the repeat runs, not every such curve was filed as active; the % refers to the signal ratio)
In short: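 Beta-lactamase reporter under UAS control in GeneBLAzer FXR HEK 293T cells (5000/well) measured with LiveBLAzer FRET substrate after 2 h at room temperature. Compound exposure lasted 16 h at 37C.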

[14] = qHTS assay to identify small molecule antagonists of the farnesoid-X-receptor (FXR) signaling pathway - cell viability counter screen (AID 743221; active = well fitted cell-killing curve with a large enough effect in the repeat runs, not every such curve was filed as active; also: nearly all actives have a fitted effect of over 50% in size)
In short: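 Quantitative HTS of the Tox21 10K library run in parallel with the beta-lactamase reporter read. HEK 293T cells carrying a UAS-driven bla reporter got compound and 50 uM CDCA (final) for 16 h; ATP-based luminescence followed.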

[15] = target: Vitamin D3 receptor (Homo sapiens) (UniProt P11473); experiment: qHTS assay to identify small molecule antagonists of the vitamin D receptor (VDR) signaling pathway (AID 743223; active = well fitted inhibition curve with a large enough effect in the signal ratio in the repeat runs, not every such curve was filed as active; the % refers to the signal ratio)
Vitamin D3 receptor (Homo sapiens), sequence (P11473 whole entry, looked up): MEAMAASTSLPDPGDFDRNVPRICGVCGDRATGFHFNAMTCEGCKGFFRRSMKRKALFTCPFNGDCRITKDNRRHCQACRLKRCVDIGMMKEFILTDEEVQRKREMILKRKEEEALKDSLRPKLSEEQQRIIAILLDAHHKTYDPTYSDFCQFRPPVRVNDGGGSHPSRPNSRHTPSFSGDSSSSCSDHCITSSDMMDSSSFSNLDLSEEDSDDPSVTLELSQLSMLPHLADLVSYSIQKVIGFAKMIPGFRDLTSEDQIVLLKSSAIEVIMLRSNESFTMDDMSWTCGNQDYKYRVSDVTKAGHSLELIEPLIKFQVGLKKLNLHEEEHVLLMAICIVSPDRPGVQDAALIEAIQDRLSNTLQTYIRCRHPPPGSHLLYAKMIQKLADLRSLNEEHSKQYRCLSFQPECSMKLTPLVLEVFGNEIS
In short: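 Fluorescence from LiveBLAzer B/G FRET substrate, read after 2 h at room temperature, reflects beta-lactamase reporter activity in VDR-bla cells treated 16 h at 37C with compounds and agonist 1alpha,25-dihydroxyvitamin D3 (3 nM final).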

[16] = qHTS assay to identify small molecule agonists of the vitamin D receptor (VDR) signaling pathway - cell viability counter screen (AID 743224); also: series mostly up to about 63 µM; nearly all actives have a fitted effect of over 50% in size
In short: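 Here cell health was gauged by luminescent ATP detection (CellTiter-Glo, 30 min RT) in VDR-bla cells that had been incubated with test compounds for 16 h at 37C and 5% CO2.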

[17] = qHTS assay for small molecule agonists of the antioxidant response element (ARE) signaling pathway (AID 743202; active = well fitted activation curve with a large enough effect in the signal ratio in the repeat runs, not every such curve was filed as active; the % refers to the signal ratio)
In short: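 Agonist mode reporter screen: HepG2 cells with ARE-controlled beta-lactamase are incubated with test compounds for 16 h at 37 C, and beta-lactamase activity is measured as fluorescence of cleaved B/G FRET substrate.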

[18] = target: Peroxisome proliferator-activated receptor delta (Homo sapiens) (UniProt Q03181); experiment: qHTS assay to identify small molecule agonists of the peroxisome proliferator-activated receptor delta (PPARd) signaling pathway (AID 743212; calls by dose curve)
Peroxisome proliferator-activated receptor delta (Homo sapiens), sequence (Q03181 whole entry, looked up): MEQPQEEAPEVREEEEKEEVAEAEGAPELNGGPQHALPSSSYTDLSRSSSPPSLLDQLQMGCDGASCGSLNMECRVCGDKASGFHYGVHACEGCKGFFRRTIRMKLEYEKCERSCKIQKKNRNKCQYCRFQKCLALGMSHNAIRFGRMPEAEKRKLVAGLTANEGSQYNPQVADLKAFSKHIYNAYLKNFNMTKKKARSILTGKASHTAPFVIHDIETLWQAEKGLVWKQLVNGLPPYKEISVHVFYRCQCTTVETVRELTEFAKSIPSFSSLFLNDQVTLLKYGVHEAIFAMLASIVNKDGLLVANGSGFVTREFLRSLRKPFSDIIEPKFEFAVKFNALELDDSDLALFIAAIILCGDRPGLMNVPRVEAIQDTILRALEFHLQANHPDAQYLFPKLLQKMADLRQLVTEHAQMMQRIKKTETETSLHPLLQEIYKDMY
In short: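 Quantitative high-throughput agonist screen in a HEK293H beta-lactamase reporter line under UAS control. Compounds in DMSO, at 37 C. Fluorescence read after 2 h with FRET substrate at room temperature.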

[19] = target: Peroxisome proliferator-activated receptor delta (Homo sapiens) (UniProt Q03181); experiment: qHTS assay to identify small molecule antagonists of the peroxisome proliferator-activated receptor delta (PPARd) signaling pathway (AID 743215; active = well fitted inhibition curve with a large enough effect in the signal ratio in the repeat runs, not every such curve was filed as active; the % refers to the signal ratio;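 also: cells stimulated with agonist L165041 at 300 nM final during compound exposure; series mostly up to about 62 µM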)
In short: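 With L165041 present at 300 nM final, compounds were incubated 17 h at 37 C on PPARd UAS-bla HEK293H cells. A FRET-based beta-lactamase substrate was then applied for 2 h at room temperature and fluorescence intensity recorded.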

[20] = target: Vitamin D3 receptor (Homo sapiens) (UniProt P11473); experiment: qHTS assay to identify small molecule agonists of the vitamin D receptor (VDR) signaling pathway (AID 743222; calls by dose curve)
In short: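 VDR-bla cells were seeded, left 4 h, treated with compounds in DMSO for 16 h, incubated 2 h at RT with B/G FRET substrate, and read for fluorescence.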

Measured: Potency

CN1CCN(C(=O)O[C@H]2c3nccnc3C(=O)N2c2ccc(Cl)cn2)CC1
not listed: [17] | [18] | [19] | [20]
inactive: all other assays above

CCN(CC)C(C)C(=O)c1ccccc1 (stereo not given)
not listed: [10] | [11] | [13] | [15] | [20]
inactive: all other assays above

CC(C)NCC(O)c1ccc(N)c(C#N)c1 (stereo not given)
not listed: [12] | [13] | [15] | [19] | [20]
inactive: all other assays above

O=C(N[C@H]1CN2CCC1CC2)c1cc2ccoc2cn1
not listed: [11] | [13] | [15] | [17] | [19] | [20]
inactive: all other assays above

O=CNC(N1CCN(C(NC=O)C(Cl)(Cl)Cl)CC1)C(Cl)(Cl)Cl (stereo not given)
not listed: [6] | [8] | [11] | [13] | [14] | [19]
inactive: all other assays above

CCC1(c2ccccc2)C(=O)N=C(O)NC1=O (stereo not given)
not listed: [11] | [13] | [19]
inactive: all other assays above

N#CC(Cl)(Cl)Cl
not listed: [7] | [12] | [15] | [20]
inactive: all other assays above

O=[N+]([O-])c1cccc(O)c1
not listed: [17] | [20]
inactive: all other assays above

Reference: PubChem BioAssay (Tox21)
